A number with no mark means an inactive call. For some assays here: Results with a measured potency or affinity are listed apart. The source made the active and inactive calls. Unless noted, how the calls were made is not given here.

The nature of test [1]: antimalarial activity against Dd2 strain (AID 2302;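 active means growth inhibition above 50% at the single 2 µM test dose, taken to imply half-maximal potency below 2 µM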;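 further: 0% = DMSO untreated growth and 100% = chloroquine plus artemisinin killed control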). As to conditions: P. falciparum Dd2 in RBCs, LDH growth readout, 72 h; at 2 µM; active compounds read high.
The nature of test [2]: human hepatoma cell viability loss – ATP luminescence, cytotoxicity control for P. falciparum antimalarial project, primary screen (AID 2303;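 active means inhibition above 50%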;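 further: 0% = DMSO wells and 100% = digitonin-killed cells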). As to conditions: HepG2 viability, 24-48 h, at 10 µM, active compounds read high.
Test [3] deals with L-lactate dehydrogenase (Plasmodium falciparum (isolate CDC / Honduras)) (UniProt Q27743). Put plainly: PfLDH activity inhibition – cell lysate, 3D7 strain, counter-screen for P. falciparum growth inhibition project (AID 2304).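 Further: 0% = vehicle and 100% = reference inhibitor.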 As to conditions: P. falciparum 3D7 crude extract, LDH APAD/NBT absorbance; at 2 µM; active compounds read high.
L-lactate dehydrogenase (Plasmodium falciparum (isolate CDC / Honduras)), sequence (Q27743 whole entry, looked up): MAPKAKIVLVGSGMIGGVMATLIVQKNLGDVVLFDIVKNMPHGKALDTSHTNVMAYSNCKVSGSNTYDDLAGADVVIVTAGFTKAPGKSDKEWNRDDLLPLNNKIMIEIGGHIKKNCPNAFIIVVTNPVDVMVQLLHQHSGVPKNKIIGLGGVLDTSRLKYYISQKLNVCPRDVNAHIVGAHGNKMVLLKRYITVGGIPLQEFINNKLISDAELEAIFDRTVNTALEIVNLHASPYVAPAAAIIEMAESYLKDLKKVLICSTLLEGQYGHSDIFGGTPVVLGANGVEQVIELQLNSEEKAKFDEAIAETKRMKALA
A short description of test [4]: inhibition of 3D7 malaria parasite growth – strain 3D7 (AID 2306).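 Further: 0% = DMSO wells and 100% = chloroquine plus artemisinin control wells.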 As to conditions: P. falciparum 3D7 erythrocytic growth, LDH absorbance, 72 h; at 2 µM; active compounds read high.
Test [5] concerns the target Calcium-dependent protein kinase 1 (Plasmodium falciparum (isolate 3D7)) (UniProt P62344). Put plainly: PfCDPK1 kinase inhibitors, biochemical, TCAMS library (AID 1159585; cut-off not given, nearly all actives have IC50 up to about 0.98 µM;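 further: inhibitors leave more ATP so luminescence rises with inhibition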). As to conditions: recombinant PfCDPK1, Kinase-Glo ATP depletion luminescence.
For test [6], the target named is Plasmodium falciparum protein kinase 6 (PK6, PF3D7_1337100) (UniProt Q8IDW1). Put plainly: PfPK6 kinase inhibitors, biochemical, TCAMS library (AID 1159586). As to conditions: recombinant PfPK6, Kinase-Glo ATP depletion luminescence.
Plasmodium falciparum protein kinase 6 (PK6, PF3D7_1337100), sequence (Q8IDW1 1-305): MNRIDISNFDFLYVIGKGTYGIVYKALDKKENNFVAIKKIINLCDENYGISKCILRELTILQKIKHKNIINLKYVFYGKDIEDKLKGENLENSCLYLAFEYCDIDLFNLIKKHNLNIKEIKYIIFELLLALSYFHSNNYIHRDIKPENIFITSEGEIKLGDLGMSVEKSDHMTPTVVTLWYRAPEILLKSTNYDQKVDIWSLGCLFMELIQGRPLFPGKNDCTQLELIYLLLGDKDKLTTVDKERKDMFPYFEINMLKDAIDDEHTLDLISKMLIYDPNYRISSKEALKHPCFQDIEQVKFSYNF
The target of test [7] is Protein kinase 7 (PK7), Plasmodium falciparum 3D7 (PF3D7_0213400) (UniProt Q7YTF7). Put plainly: inhibition of Plasmodium PK7 catalytic activity – biochemical, TCAMS antimalarial set, Kinase-Glo luminescence (AID 1159587). As to conditions: recombinant PfPK7, Kinase-Glo ATP depletion luminescence.
Protein kinase 7 (PK7), Plasmodium falciparum 3D7 (PF3D7_0213400), sequence (Q7YTF7 1-343): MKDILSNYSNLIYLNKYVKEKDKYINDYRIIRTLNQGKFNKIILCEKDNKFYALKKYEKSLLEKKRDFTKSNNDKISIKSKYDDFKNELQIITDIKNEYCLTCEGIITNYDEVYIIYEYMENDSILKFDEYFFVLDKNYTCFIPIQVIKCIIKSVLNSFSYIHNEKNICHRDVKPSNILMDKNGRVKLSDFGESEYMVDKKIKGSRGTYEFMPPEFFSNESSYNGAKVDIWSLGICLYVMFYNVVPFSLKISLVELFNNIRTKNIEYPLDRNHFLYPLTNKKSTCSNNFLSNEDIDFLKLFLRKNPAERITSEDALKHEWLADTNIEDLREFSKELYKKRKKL
Test [8] deals with Calcium-dependent protein kinase 4 (Plasmodium falciparum (isolate 3D7)) (UniProt Q8IBS5). Put plainly: PfCDPK4 kinase inhibitors, biochemical, TCAMS library (AID 1159588; cut-off not given, nearly all actives have IC50 up to about 0.91 µM). As to conditions: recombinant PfCDPK4, Kinase-Glo ATP depletion luminescence.
Calcium-dependent protein kinase 4 (Plasmodium falciparum (isolate 3D7)), sequence (Q8IBS5 whole entry, looked up): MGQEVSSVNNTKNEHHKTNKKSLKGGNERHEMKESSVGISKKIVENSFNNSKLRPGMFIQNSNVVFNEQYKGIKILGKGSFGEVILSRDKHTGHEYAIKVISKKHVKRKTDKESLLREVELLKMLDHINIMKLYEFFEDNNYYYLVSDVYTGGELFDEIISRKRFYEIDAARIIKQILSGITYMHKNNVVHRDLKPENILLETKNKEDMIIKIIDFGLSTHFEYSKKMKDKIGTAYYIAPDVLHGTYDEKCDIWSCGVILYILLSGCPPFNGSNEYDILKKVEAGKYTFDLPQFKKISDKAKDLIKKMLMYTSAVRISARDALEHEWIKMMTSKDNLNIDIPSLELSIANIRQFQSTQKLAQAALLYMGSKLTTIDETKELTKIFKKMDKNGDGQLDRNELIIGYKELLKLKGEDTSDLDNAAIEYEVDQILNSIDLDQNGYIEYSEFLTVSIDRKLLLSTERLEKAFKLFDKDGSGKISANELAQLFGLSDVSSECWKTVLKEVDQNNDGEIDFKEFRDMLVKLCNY

Calcium-dependent protein kinase 1 (Plasmodium falciparum (isolate 3D7)), sequence (P62344 whole entry, looked up): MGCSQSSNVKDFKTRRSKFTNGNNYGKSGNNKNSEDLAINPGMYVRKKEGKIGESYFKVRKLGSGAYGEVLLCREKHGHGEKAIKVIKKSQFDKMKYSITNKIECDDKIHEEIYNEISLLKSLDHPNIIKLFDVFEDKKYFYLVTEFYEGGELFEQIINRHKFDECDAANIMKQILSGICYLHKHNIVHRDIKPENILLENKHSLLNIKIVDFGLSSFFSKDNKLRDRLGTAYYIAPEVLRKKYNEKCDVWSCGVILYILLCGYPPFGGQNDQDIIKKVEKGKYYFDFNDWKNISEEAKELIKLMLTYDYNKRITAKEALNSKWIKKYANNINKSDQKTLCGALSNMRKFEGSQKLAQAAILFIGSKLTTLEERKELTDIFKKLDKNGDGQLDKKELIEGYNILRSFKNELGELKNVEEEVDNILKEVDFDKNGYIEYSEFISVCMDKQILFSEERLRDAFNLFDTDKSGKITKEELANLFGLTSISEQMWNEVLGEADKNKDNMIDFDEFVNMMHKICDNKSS

As for `COc1ccccc1CN1CCC(CNC(=O)c2cc(-c3cccc(C(F)(F)F)c3)cs2)C1` (configuration not stated), the growth inhibition in test [1] was 1%; in test [4], 84% (active). The results for the inhibition in test [2] and in test [3] were 25% and 4%, respectively. Moreover, the outcome in test [5], in test [6], in test [7] and in test [8] was inactive.
As to `Cc1cccc2[nH]c(-c3cccc(-c4cccc(NC(=O)CCc5cnc[nH]5)c4)c3)nc12`, the figures for the growth inhibition in test [1] and in test [4] were 86% (active) and 102% (active), respectively. The inhibition in test [2] is 16%; in test [3] it was 0%. For the same compound, the outcome in test [5], in test [6], in test [7] and in test [8] was inactive.
Take `COc1cc2nc(N3CCC(CNC(=O)c4ccc(-c5ccc(-c6noc(C)n6)cc5)cc4)CC3)nc(N)c2cc1OC`: the growth inhibition in test [1] is 100% (active); in test [4], 98% (active). Besides, the inhibition was 96% (active) in test [2] and 1% in test [3]. Also, the outcome in test [5], in test [6], in test [7] and in test [8] was inactive.
For the compound `CC(C)Cn1cc(C2CCN(CCN3CCC(CNC(=O)c4ccc(NC(=O)c5cc(Cl)cc(Cl)c5)cc4)CC3)CC2)c2ccccc21`, the results for the growth inhibition in test [1] and in test [4] were 96% (active) and 91% (active), respectively. In addition, the inhibition is 53% (active) in test [2] and -2% in test [3]. In addition, the outcome in test [5], in test [6], in test [7] and in test [8] was inactive.
For the compound `O=C(Nc1cccc(-c2cccc(-c3nc4ccccc4[nH]3)c2)c1)c1csnn1`, the growth inhibition is 27% in test [1] and 90% (active) in test [4]. Also, the inhibition in test [2] was 31%; in test [3], 5%. The result in test [5], in test [6], in test [7] and in test [8] was inactive.
Turning to `COc1cccc(C(=O)Nc2ccc(Nc3nc(C)cc(N(C)C)n3)cc2)c1OC`, the growth inhibition is 9% in test [1] and 90% (active) in test [4]. The inhibition in test [2] is -10%; in test [3] it was -3%. In addition, the outcome in test [5], in test [6], in test [7] and in test [8] was inactive.
As to `CCc1c(C)c(C#N)c2nc3ccccc3n2c1NCc1ccco1`, the growth inhibition in test [1] is 90% (active); in test [4] it was 99% (active). The figures for the inhibition in test [2] and in test [3] were -3% and 6%, respectively. The outcome in test [5], in test [6], in test [7] and in test [8] was inactive.
As for `N#Cc1ccc2c(c1)CCN(CCC1CCC(NC(=O)c3ccc(-c4ccccn4)s3)CC1)CC2` (configuration not stated), the growth inhibition in test [1] was 9%; in test [4], 92% (active). Also, the inhibition is 16% in test [2] and 1% in test [3]. The result in test [5], in test [6], in test [7] and in test [8] was inactive.
Turning to `Cc1ccc(C2CCN(CCCCNC(=O)c3ccc(NC(=O)c4ccc(Cl)cc4)cc3)CC2)c(OCC(F)(F)F)c1`, the growth inhibition was 84% (active) in test [1] and 99% (active) in test [4]. Further, the results for the inhibition in test [2] and in test [3] were 32% and -4%, respectively. The result in test [5], in test [6], in test [7] and in test [8] was inactive.
`CC(=O)c1cc(N2CCCC2)ccc1N`: the growth inhibition in test [1] and in test [4] was 97% (active) each time. Further, the inhibition in test [2] is 1%; in test [3], -2%. For the same compound, the result in test [5], in test [6], in test [7] and in test [8] was inactive.
Consider `Cc1cccc(-c2cc3cc(Nc4ccnc5cc(-c6nccs6)ccc45)ccc3[nH]2)c1`, for which the growth inhibition is 100% (active) in test [1] and 101% (active) in test [4]. For the same compound, the inhibition is 0% in test [2] and 1% in test [3]. In addition, the outcome in test [5], in test [6], in test [7] and in test [8] was inactive.
As to `Nc1cc(C=Cc2ccc([N+](=O)[O-])s2)nc2ccccc12`, the growth inhibition in test [1] was 48%; in test [4], 98% (active). For the same compound, the inhibition is 89% (active) in test [2] and -7% in test [3]. Further, the result in test [5], in test [6], in test [7] and in test [8] was inactive.
As to `CCN(CC)CCN(Cc1ccc(-c2ccc(C(F)(F)F)cc2)cc1)C(=O)c1ccc(-c2ccc(C#N)cc2)cc1`, the growth inhibition was 31% in test [1] and 89% (active) in test [4]. Also, the figures for the inhibition in test [2] and in test [3] were 38% and -5%, respectively. In addition, the result in test [5], in test [6], in test [7] and in test [8] was inactive.
Consider `COc1ccc(C(=O)N2CCC3(CC2)C(=O)N(CC(=O)NCC2CCCCC2)CN3c2ccccc2)c(OC)c1`, for which the growth inhibition in test [1] is 99% (active); in test [4] it was 100% (active). For the same compound, the inhibition in test [2] was 6%; in test [3] it was 4%. In addition, the result in test [5], in test [6], in test [7] and in test [8] was inactive.
For `CCn1ccc2c(N3CCCCS3(=O)=O)cc(C(=O)N[C@@H](Cc3ccccc3)[C@H](O)CNC(C)(C)c3cccc(C(F)(F)F)c3)cc21`, the growth inhibition was 98% (active) in test [1] and 97% (active) in test [4]. Besides, the inhibition was 6% in test [2] and -4% in test [3]. Also, the outcome in test [5], in test [6], in test [7] and in test [8] was inactive.
For the compound `O=C(NCc1cccc2ccccc12)c1ccc(CNC2CCN(Cc3ccccc3)CC2)cc1`, the growth inhibition in test [1] was 88% (active); in test [4], 101% (active). In addition, the figures for the inhibition in test [2] and in test [3] were 15% and 5%, respectively. Besides, the outcome in test [5], in test [6], in test [7] and in test [8] was inactive.
Turning to `Cc1cccc(CN2CCC(CNC(=O)c3cc4c(-c5ccccc5F)nn(C)c4s3)CC2)c1`, the growth inhibition in test [1] was 15%; in test [4], 85% (active). Further, the values for the inhibition in test [2] and in test [3] were 18% and -4%, respectively. The outcome in test [5], in test [6], in test [7] and in test [8] was inactive.
For `CC(C)CNC(=O)CN1C(=O)C(c2ccccc2)(c2ccccc2)N=C1N`, the growth inhibition in test [1] was 46%; in test [4], 94% (active). In addition, the inhibition was 15% in test [2] and -1% in test [3]. Also, the outcome in test [5], in test [6], in test [7] and in test [8] was inactive.
`COc1cc2nc(N(C)Cc3cc4c(Cl)cccc4s3)nc(N)c2cc1OC`: the growth inhibition in test [1] is 27%; in test [4], 90% (active). The inhibition in test [2] is 32%; in test [3], 4%. The result in test [5], in test [6], in test [7] and in test [8] was inactive.

The record behind these values is PubChem BioAssay.
